Source: PubChem BioAssay (NCI)
This is part of a sample that, as a whole, favours compounds with a hit. Of some 79,000 tested, about 15% had one in any assay. Rule as the data show it: active = growth inhibition above about 70%; inactive = the rest.

Legend:
[1] = NCI Yeast Anticancer Drug Screen. Data for the rad50 strain (AID 155);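 also: 0% = growth of vehicle-only cultures of the same strain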; conditions: S. cerevisiae rad50 strain growth inhibition; at 50.0 µM; stronger effect = higher value
Summary of the method: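 Vehicle-treated cultures provide the reference for the growth inhibition reported for compound-exposed, repair-deficient yeast.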

[2] = NCI Yeast Anticancer Drug Screen. Data for the mec2-1 strain (AID 157); conditions: S. cerevisiae mec2-1 strain, at 50.0 µM, stronger effect = higher value
Summary of the method: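 Vehicle-treated cultures served as reference for growth inhibition of compound-exposed mec2-1 yeast.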

[3] = NCI Yeast Anticancer Drug Screen. Data for the sgs1 mgt1 strain (AID 161);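 also: 0% = growth of cultures given vehicle only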; conditions: S. cerevisiae sgs1 mgt1 strain, at 50.0 µM, stronger effect = higher value
Summary of the method: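 Mutant yeast exposed to compound; growth scored against vehicle-only wells.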

[4] = NCI Yeast Anticancer Drug Screen. Data for the cln2 rad14 strain (AID 165);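 also: 0% = growth equal to vehicle treated cultures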; conditions: S. cerevisiae cln2 rad14 strain, at 50.0 µM, stronger effect = higher value
Summary of the method: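 Each compound was tested on cln2 rad14 yeast. Inhibition of growth was calculated against vehicle-exposed controls.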

[5] = NCI Yeast Anticancer Drug Screen. Data for the mlh1 rad18 strain (AID 175); conditions: S. cerevisiae mlh1 rad18 strain growth inhibition; at 50.0 µM; stronger effect = higher value
Summary of the method: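 Vehicle-treated cultures served as the reference for growth inhibition in a yeast strain carrying DNA damage repair alterations exposed to each compound.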

[6] = NCI Yeast Anticancer Drug Screen. Data for the bub3 strain (AID 167); conditions: S. cerevisiae bub3 mutant strain, at 50.0 µM, stronger effect = higher value
Summary of the method: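 Mutant yeast screening strain plus compound; vehicle-treated cultures serve as the 0% inhibition reference.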

Measured: growth inhibition

COC(=O)Nc1cc2c3c(c1)CCCN3CCC2
inactive: [1] -6.35% | [2] -4.05% | [3] -2.2% | [4] -10.2% | [5] 1.8%

Fc1c(F)c(F)c(-c2nnc(-c3c(F)c(F)c(F)c(F)c3F)o2)c(F)c1F
inactive: [1] -2.45% | [2] 2.75% | [3] -8.75% | [4] -56.8% | [5] 4.25%

O=S1C2CCC(Br)C1CCC2Br (stereo not given)
inactive: [1] 7.95% | [2] -6.15% | [3] 23.1% | [4] -5.35% | [5] 12.4%

N#Cc1c(N)nc(Nc2cccc3ccccc23)c(C#N)c1C#N
inactive: [1] 37.7% | [2] 29.7% | [3] 29.1% | [4] 39.9% | [5] 36.8%

O=C1/C(=C/c2ccc3c(c2)OCO3)CC/C1=C\c1ccc2c(c1)OCO2
inactive: [1] -10.2% | [2] 5.35% | [3] -19.7% | [4] -55.6% | [5] -26.9%

O=C(O)c1ccc(NC(=S)Nc2ccc(C(=O)O)cc2)cc1
inactive: [1] -13.5% | [2] -0.15% | [3] 19.9% | [4] -7.4% | [5] -22.9%

O=[N+]([O-])c1ccc(C(O)(C#CCN2CCCC2)c2ccccc2)cc1 (stereo not given)
inactive: [1] 20.5% | [2] 11.9% | [3] -24.1% | [4] 10.2% | [5] 12.7%

O=C1OC(c2ccccc2Cl)Sc2ccccc21 (stereo not given)
inactive: [1] -3.25% | [2] 25.1% | [3] 20.1% | [4] -30.7% | [5] 32.8%

O=C(O)c1ccc2ncc(-c3ccccc3)nc2c1
inactive: [1] 5.3% | [2] 11.7% | [3] 2.35% | [4] -31.1% | [5] 16.4%

Cc1ccccc1C=O
inactive: [1] -2.75% | [2] -32.6% | [3] 5.15% | [4] -3.35% | [5] -0.85%

Cn1c(N(CCO)CCO)cnc1[N+](=O)[O-]
inactive: [1] 11.7% | [2] 8.8% | [3] -21.8% | [4] -16.4% | [5] -4.8%

COc1ccc([N+](=O)[O-])c(OC)c1
inactive: [1] 4.4% | [2] -19.1% | [3] -30.9% | [4] 17.2% | [5] 9.05%

Cn1c(=O)c2[nH]c(N(CCO)CCO)nc2n(C)c1=O
inactive: [1] 7.75% | [2] 9.95% | [3] 23.9% | [4] 21.9% | [5] 15.1%

Cc1cc(C)n(-c2ccc(Cl)nn2)n1
inactive: [1] 9.25% | [2] 8.35% | [3] 4.35% | [4] -27.6% | [5] -1.7%

COc1ccc(C2C(C#N)=C(S)N(C3OC(COC(C)=O)C(OC(C)=O)C(OC(C)=O)C3OC(C)=O)C(c3ccccc3)=C2C(C)=O)cc1 (stereo not given)
inactive: [1] 44% | [2] 38.4% | [3] 42% | [4] -4.2% | [5] 39%

Fc1ccccc1CSc1n[nH]c(=S)c2nc[nH]c12
inactive: [1] 4.05% | [2] 8.3% | [3] 17.8% | [4] -12.3% | [5] 12%

CCOC(=O)C(NC(C)=O)C(=O)OCC
inactive: [1] -3.4% | [2] 10.2% | [3] 3.5% | [4] -12.6% | [5] -16.4%

CC(=O)Nc1ccc2c(c1)C(N1CCCCC1)c1ccccc1-2 (stereo not given)
inactive: [1] -42.2% | [2] -17.8% | [3] 4.2% | [4] -40.1% | [5] -5.4%

O=C1C=CC(=O)N1n1c(-c2ccccc2)n[nH]c1=O
inactive: [1] 4.05% | [2] -15.6% | [3] -16.9% | [4] -2.8% | [5] -53.6%

CCOC(=O)CCC(NC(=O)C(CCC(=O)OCC)NC(=O)C(Cc1ccc([N+](=O)[O-])cc1)NC(C)=O)C(=O)NNC(=O)OC(C)(C)C (stereo not given)
inactive: [1] -22.8% | [2] -28.4% | [3] -17% | [4] -3.35% | [5] -7.3%

Cc1ccc(S(=O)(=O)N/N=C/c2cc([N+](=O)[O-])ccc2O)cc1
inactive: [1] 5% | [2] 3.4% | [3] 10.1% | [4] 14.8% | [5] 28.9%

Cc1ccc(S(=O)(=O)N2CCC(C(=O)N3CCCC3)(c3cccc(C)c3)CC2)cc1
inactive: [1] -55.5% | [2] -35.4% | [3] -46.4% | [4] 0.1% | [5] -43.1%

CN1C(=O)/C(=C2\SC(=O)N(CN3CCCCC3)C2=O)c2cc(Br)ccc21
inactive: [1] -10.6% | [2] -1.2% | [3] -11.2% | [4] 10.2% | [5] 18.1%

CCCCCCCCCCCCCCCCC[CH2][Sn]([Cl])([CH2]CCCCCCCCCCCCCCCCC)[CH2]CCCCCCCCCCCCCCCCC
inactive: [1] 9.15% | [2] -1.2% | [3] -16.7% | [4] -2.55% | [5] -13.7%

N#CC(C#N)c1ccc(C(C#N)C#N)cc1
inactive: [1] -9.15% | [2] -6.75% | [3] 0.25% | [4] -16% | [5] -1.55%

O=C(O)c1cc(=O)[nH]c(=O)[nH]1
inactive: [1] -17.6% | [2] 0.05% | [3] -14.9% | [4] 7.05% | [5] -21.2%

c1ccc(N2CCN(C(c3cccs3)N3CCN(c4ccccc4)CC3)CC2)cc1
inactive: [1] 7.35% | [2] 8.9% | [3] 0.8% | [4] -4.15% | [5] 19.1%

C=C(C)C(=O)OCC(O)C[N+](C)(C)C (stereo not given)
inactive: [1] 0.35% | [2] -15.8% | [3] 2.9% | [4] 11.2% | [5] 4.3%

CCOC(=O)c1c(C)[nH]c(C2=NCCC2)c1C
inactive: [1] -8.7% | [2] 5.3% | [3] 1.7% | [4] -55.9% | [5] -5.95%

C=C(C)C(=O)NC(Cc1cnc[nH]1)C(=O)O (stereo not given)
inactive: [1] 8.2% | [2] 0.5% | [3] 16.1% | [4] 1.15% | [5] 0.55%

O=C(NC(=O)c1c(F)cccc1F)Nc1ccc(C(O)(C(F)(F)F)C(F)(F)F)cc1
inactive: [1] -33.2% | [2] 14.5% | [3] 10.2% | [4] 24.1% | [5] 3.55%

OC1CCCN(Cc2ccccc2)C1 (stereo not given)
inactive: [1] 9.3% | [2] -15.7% | [3] 8.55% | [4] 4.5% | [5] 7.35%

CN1C2C=CC(=O)C1C1C(=O)N(c3ccccc3)C(=O)C12 (stereo not given)
inactive: [2] 45.1% | [3] 54% | [4] 31.4% | [6] 23.8% | [5] 27.1%

COc1ccc2[nH]c3c4c(ccc3c2c1)C(=O)C=CC4=O
inactive: [2] 18.3% | [3] 12% | [4] -1.05% | [6] 9.45% | [5] 17.6%

Cc1cc(Br)ccc1NC1=CC(=O)C(=O)c2ccccc21
inactive: [2] 19.6% | [3] -3.4% | [4] 11.3% | [6] 13.2% | [5] 32.1%

CC(O)c1ccc2c(c1)Nc1ccccc1S2 (stereo not given)
inactive: [2] -21.9% | [3] -16.4% | [4] -7.05% | [6] -24.4% | [5] -11%
